Test results from PubChem BioAssay (NCI).
The panel holds about 83,000 compounds, 20% with a hit somewhere; the sample as a whole holds those more often.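 In brief: 96-well plates, 48 h treatment, single concentration, percent growth endpoint.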 The source made the active and inactive calls.

test system: UO-31 renal; experiment: NCI-60 one-dose screen, 48 h (100 = growth as untreated, 0 = no growth, -100 = all killed); details: 10 µM unless noted
Method: Growth inhibition of the UO-31 human tumor cell line is measured as a screen for anti-cancer activity. Cells are grown in 96 well plates and exposed to the test compound for 48 hours. Compounds are tested at a single concentration, which is 10^-5 M for most compounds. The reported endpoint is percent growth (GI% or GIPRCNT), where numbers from 0 - 100% represent growth inhibition, and numbers from -100% - 0 represent cell death. For example, a value of 40 represents 60% growth inhibition. A value of 0 means no net growth occurred over the course of the experiment. A value of -40 indicates 40% of cells at the beginning of the experiment died by the end of the experiment. A value of -100 means all cells are dead at the end of the experiment.
NCI-60 Human Tumor Cell Lines Screen was performed using the standard one-dose NCI protocol, which is described in more detail at https://dtp.cancer.gov/discovery_development/nci-60/default.htm.
Compounds with GIPRCNT values below 10 were considered active. Activity score was based on GIPRCNT using the following formula: […]
Score is 0 for GIPRCNT values of 100 or above, 50 for GIPRCNT values of 0, and 100 for GIPRCNT values of -100.

Structure (SMILES)	growth
CCS(=O)(=O)c1ncnc2nc[nH]c12	92.6% (inactive)
COc1cc(C(=O)N2N=C(c3ccc(S(C)(=O)=O)cc3)CC2c2ccco2)cc(OC)c1OC (stereo not given)	18.6% (inactive)
COC1=C(C)C(=O)c2c(c(CCCl)c3n2CCC3OC(C)=O)C1=O (stereo not given)	-60.9% (active)
COc1ccc(C(=O)C(C)C)c2ccccc12	90.8% (inactive)
c1ccc2c(c1)Nc1ccncc1S2	78.5% (inactive)
CN(C)CCCNc1nc2ccccc2c2c(=O)c3cc(F)ccc3sc12	24.9% (inactive)
CC1=NN(c2ccc(S(=O)(=O)O)cc2)C(=O)C1N=Nc1ccc(-c2ccc(N=Nc3ccc(OS(=O)(=O)c4ccc(C)cc4)cc3)c(S(=O)(=O)O)c2)cc1 (stereo not given)	69.8% (inactive)
CCCCCCCCCCCCCCCCCCOc1ccc(CC(=O)OCC[N+]2(C)CCCCC2)cc1	94.1% (inactive)
CCOc1c(B(O)O)cccc1-c1nc2ccc3[nH]ncc3c2c2c1CCCC2	29.9% (inactive)
COc1cccc(Cc2cc(-c3ccccc3)nn(CC(=O)c3ccccc3)c2=O)c1	65.1% (inactive)
CCOc1cccc(NC2=C(Br)C(=O)C(C)=C(C)C2=O)c1	71.7% (inactive)
CC1=C(SCCC(=O)OC(C[Se]C2=C(C)C(=O)c3ccccc3C2=O)C(=O)NC(C)(C)C)C(=O)c2ccccc2C1=O (stereo not given)	-41.2% (active)
O=C(CCOCCNC(=O)COc1ccc2c(c1)OCC(c1ccc(F)cc1)C2=O)NCCCC(O)(P(=O)(O)O)P(=O)(O)O (stereo not given)	95.3% (inactive)
COc1ccc(/C=C/c2c(C(=O)/C=C/c3ccc(Cl)cc3)c(C)nc3ccccc23)cc1	-21.3% (active)
O=c1[nH][n+](-c2ccc(Br)cc2)no1	22.7% (inactive)
CCCCn1c(-c2ccc(-c3nc(-c4ccc(Cl)cc4)no3)cc2)nc(-c2ccccc2)c1-c1ccccc1	-5.33% (active)
Nc1nc(-c2cccc3ccccc23)cc2ccccc12	19.6% (inactive)
CCc1cccc2c1S/C(=C/c1ccc(OC)cc1)C2=O	52.9% (inactive)
Fc1cc2c(cc1Cl)N(c1ncnc3ccc(-c4cnc5cnccn45)cc13)CC2	42.1% (inactive)
COc1nc2ccccc2cc1-c1nc2c(cnn2-c2ccccc2)c(=O)[nH]1	40.2% (inactive)

Structure (SMILES)	growth
COc1cc2cc(Oc3ccc(NC(=O)Nc4ccc(Cl)c(Cl)c4)cc3)c(C)nc2cc1OCCN1CCOCC1	83.9% (inactive)
CC(=O)CC(c1cccs1)c1c(-c2ccccc2)[nH]c2ccccc12 (stereo not given)	71.5% (inactive)
c1cc(-c2nnc(SSc3ncnc4nc[nH]c34)o2)ccn1	30% (inactive)
Cc1ccc(/C=N\NC(=O)c2[nH]c3ccc(F)cc3c2-c2ccccc2)cc1	32.1% (inactive)
CCN(CC)CCNC(=O)c1cn2ncnc(Oc3ccc(NC(=O)Nc4ccc(Cl)c(C(F)(F)F)c4)cc3)c2c1C	-92% (active)
COc1cc2cc(Oc3ccc(NC(=O)Nc4cccc(C(F)(F)F)c4)cc3)c(C)nc2cc1OCCN1CCOCC1	51.8% (inactive)
O=c1c2cc(F)ccc2sc2c(N3CCNCC3)nc3ccccc3c12	28.8% (inactive)
C=C1C(=O)O[C@H]2[C@H]1CC/C(COC(=O)CCSSCCC(=O)OC/C1=C/CC[C@@]3(C)O[C@H]3[C@H]3OC(=O)C(=C)[C@@H]3CC1)=C\CC[C@@]1(C)O[C@@H]21	-88.1% (active)
NC1CCN(c2nc(Nc3cccc(C(F)(F)F)c3)c3c(=O)[nH]ccc3n2)CC1	-80.8% (active)
COC(=O)CCC/C=C\C[C@H]1C=CC(=O)/C1=C/C[C@@H](O)CCc1cccc(C(F)(F)F)c1	-92.5% (active)
CN1CCN(c2ccc(-c3cc4c(Nc5ccc(F)c(Cl)c5)ncnn4c3)cn2)CC1	88.2% (inactive)
NC(=O)Nc1ccc2ncnc(Nc3ccc(Cl)cc3)c2c1	58% (inactive)
c1ccc(CO[C@H]2CO[C@H]3[C@@H]2OC[C@@H]3Oc2ccc(Nc3ncnc4ccsc34)cc2)cc1	42% (inactive)
C=C1C(=O)O[C@H]2[C@H]1CC/C(COC(=O)C(C)c1ccc(CC(C)C)cc1)=C\CC[C@@]1(C)O[C@@H]21 (stereo not given in full)	-87.6% (active)
COc1cc(C(=O)c2cnc(-c3c[nH]c4cccc(C)c34)[nH]2)cc(OC)c1OC	17% (inactive)
c1ccc(Nc2cc(-c3cccnc3)[nH]n2)cc1	80% (inactive)
COc1ccc2cc(C(C)C(=O)Nc3ccc(-c4n[nH]c(=S)n4C4CCCCC4)cc3)ccc2c1 (stereo not given)	-79.3% (active)
COc1cccc2c(=O)c3c(sc12)c(N1CCNCC1)nc1ccccc13	47.2% (inactive)
O=[N+]([O-])c1ccc(Oc2nc(Nc3ccc(O[C@H]4CO[C@H]5[C@@H]4OC[C@@H]5O)c(Cl)c3)ncc2F)c(Cl)c1	-9.77% (active)
CCCCCCCCCCCCCCCCCCOc1ccc(CC(=O)OCC[N+](C)(C)C)cc1	101% (inactive)
